# Test results: PubChem BioAssay (NCI)
# About 83,000 compounds went through this panel and 20% of them were active in at least one assay; those are over-represented in the sample as a whole.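 Method: cells in 96-well plates; compound added at one concentration; 48 h incubation; percent growth measured; values under 10 scored active.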 Calls of active or inactive are those of the source.
# System: MDA-MB-468 breast
# Assay: NCI-60 one-dose screen, 48 h (100 = growth as untreated, 0 = no growth, -100 = all killed)
# Conditions: 10 µM unless noted
row,SMILES,growth
1,NC(=O)CC(NC(=O)COc1ccc(Cl)cc1Cl)C(=O)O (stereo not given),108% (inactive)
2,CCOC(=O)c1c2c(cn1Cc1ccccc1)-c1oncc1CC2,105% (inactive)
3,CCCCn1c(=O)[nH]c2c(c1=O)C(c1ccc(Cl)cc1)c1c([nH]c(=O)n(CCCC)c1=O)N2,108% (inactive)
4,COc1cc(C(=O)O)c(O)c(C(C)(C)C)c1,100% (inactive)
5,CCN(CC)CCNC(=O)c1ccc(NC(C)=O)cc1,111% (inactive)
